Calls of active or inactive are those of the source. Unless noted, no rule for the calls is given here.
Assays:
[1] = test system: Wnt5a (protein binding on small-molecule microarray); assay: Wnt5a binders on small-molecule microarray, primary screen, biophysical, 635/667 nm fluorescence (AID 1142); details: 635 nm fluorescence, higher = more signal;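 also: fluorescence read at 667 nm with signal to noise per printed feature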
[2] = cell viability in Huh7 cells, primary screen, cytotoxicity control for HCV replication inhibitor project, CellTiter-Glo luminescence, basal, 48 h (AID 1143); details: Huh7 HCV replicon, higher = more signal, called active from +8 up or from −8 down;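 also: Huh7 hepatoma cells carrying a hepatitis C replication reporter with no stimulus; test concentration not given here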
[3] = P. aeruginosa biofilm formation inhibitors, primary screen, PAO1 strain, BacTiter-Glo luminescence, LB-PBS (AID 1144); details: 12 h, higher = more signal
[4] = CREB reporter modulators without forskolin, primary screen, cell-based, PC12, CRE-LacZ reporter, unstimulated (AID 1145); details: no forskolin, luminescence, 4.5 h, higher = more signal, called active from +8 up or from −8 down
[5] = CREB reporter modulators under forskolin, primary screen, cell-based, PC12, CRE-LacZ reporter, forskolin-stimulated (AID 1146); details: luminescence, 4.5 h, higher = more signal, called active from +8 up or from −8 down;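 also: PC12 cells with 6xCRE LacZ reporter stimulated by forskolin 10 µM; beta-galactosidase reporter signal reflecting CREB driven transcription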
[6] = target: Streptavidin (Streptomyces avidinii) (UniProt P22629); assay: streptavidin binders on small-molecule microarray, primary screen, artefact control for SMM compound annotation, biophysical, 635/667 nm fluorescence (AID 1147); details: streptavidin binding, higher = more signal;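 also: signal reflects streptavidin binding to arrayed compounds as a control protein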
Sequence of Streptavidin (Streptomyces avidinii) (P22629 whole entry, looked up): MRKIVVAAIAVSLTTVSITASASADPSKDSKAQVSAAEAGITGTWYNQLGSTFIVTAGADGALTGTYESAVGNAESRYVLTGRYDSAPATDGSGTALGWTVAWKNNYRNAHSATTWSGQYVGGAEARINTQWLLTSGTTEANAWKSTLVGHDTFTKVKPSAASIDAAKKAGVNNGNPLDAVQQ

[7] = small-molecule binders of probe aInhba, primary screen, biochemical, small-molecule microarray, 635/667 nm fluorescence (AID 1148); details: higher = more signal;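 also: score merges 667nm spot fluorescence with signal-to-noise for antibody binding to printed compounds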
[8] = target: Torsin-1A (Homo sapiens) (UniProt O14656); assay: torsin A binders from cell lysate, primary screen, small-molecule microarray, wild-type, 635/667 nm (AID 1149); details: COS7 hTOR1A-WT lysate, 635 nm fluorescence, higher = more signal
Sequence of Torsin-1A (Homo sapiens) (O14656 whole entry, looked up): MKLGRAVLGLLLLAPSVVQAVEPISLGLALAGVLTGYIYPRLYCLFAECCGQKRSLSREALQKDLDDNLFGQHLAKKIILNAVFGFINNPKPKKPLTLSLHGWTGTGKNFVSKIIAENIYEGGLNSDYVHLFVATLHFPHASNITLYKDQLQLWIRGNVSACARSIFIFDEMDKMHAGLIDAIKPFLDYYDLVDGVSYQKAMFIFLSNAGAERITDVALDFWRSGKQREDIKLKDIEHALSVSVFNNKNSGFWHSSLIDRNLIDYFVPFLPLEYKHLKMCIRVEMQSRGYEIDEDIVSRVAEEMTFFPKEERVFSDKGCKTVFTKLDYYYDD

[9] = target: Torsin-1A (Homo sapiens) (UniProt O14656); assay: small-molecule binders of mutant TOR1A in lysate, primary screen, cell lysate, small-molecule microarray, COS7 lysate, 635/667 nm fluorescence (AID 1150); details: COS7 hTOR1A mutant lysate, 635 nm fluorescence, higher = more signal;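 also: score pools 667 nm emission and signal to noise measuring lysate protein binding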
[10] = test system: Sonic hedgehog protein (Shh); assay: small-molecule binders of Shh protein, primary screen, biochemical, small-molecule microarray, 635/667 nm fluorescence (AID 1151); details: small-molecule microarray binding, 635 nm fluorescence; higher = more signal;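 also: Shh protein binding to compounds spotted on small-molecule microarray slides; score combines spot fluorescence intensity with signal-to-noise across triplicate slides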
[11] = E. coli DRC41 culture turbidity changes, primary screen, E. coli filamentation inducer project, strain DRC41, OD650, 48 h (AID 1152);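 also: E. coli MC1000 strain DRC41 lacking acrAB efflux pump and sulA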; details: E. coli DRC41 (acrAB sulA), higher = more signal, called active from +8 up or from −8 down
[12] = small-molecule binders of probe aLefty1, primary screen, biochemical, small-molecule microarray, 635/667 nm fluorescence (AID 1153); details: higher = more signal;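 also: score merges spot fluorescence with signal-to-noise ratio from the scanned slide images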
[13] = PSAC antagonists in infected red cells, primary screen, cell-based, P. falciparum Indochina, OD700, 1 h (AID 1154); details: P. falciparum Indochina infected RBC osmotic lysis, higher = more signal, called active from +8 up or from −8 down
[14] = PSAC antagonists in infected red cells, primary screen, cell-based, P. falciparum Indochina, OD700, 2 h (AID 1155);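 also: lysis reports solute entry through the parasite surface anion channel PSAC; channel blockers reduce lysis of infected cells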; details: P. falciparum Indochina infected erythrocytes, osmotic lysis OD700; higher = more signal, called active from +8 up or from −8 down
[15] = osmotic lysis modulators in infected erythrocytes, primary screen, PSAC antagonist project, cell-based, P. falciparum Indochina, OD700, 3 h (AID 1156); details: higher = more signal, called active from +8 up or from −8 down
[16] = PSAC antagonists in infected red cells, primary screen, cell-based, P. falciparum Indochina, OD700, 18 h (AID 1157); details: P. falciparum Indochina infected erythrocytes, osmotic lysis OD700, 18 h; higher = more signal, called active from +8 up or from −8 down
[17] = modulators of S6 phosphorylation in cells, primary screen, cell-based, A549, cytoblot, luminescence, serum-stimulated (AID 1158); details: A549 phospho-S6 cytoblot, 5 h, higher = more signal;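 also: serum-stimulated A549 lung adenocarcinoma cells; signal is phosphorylated S6 detected by cytoblot immunostaining with HRP secondary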
[18] = target: NADPH oxidase 2 (Homo sapiens) (UniProt P04839); assay: NOX2-dependent H2O2 signal modulators, primary screen, NOX inhibitor project, cell-based, HEK293-NOX2, PMA-stimulated, Amplex Red fluorescence (AID 1159); details: 45 min, higher = more signal, called active from +8 up or from −8 down; also: test concentration not given here
Sequence of NADPH oxidase 2 (Homo sapiens) (P04839 whole entry, looked up): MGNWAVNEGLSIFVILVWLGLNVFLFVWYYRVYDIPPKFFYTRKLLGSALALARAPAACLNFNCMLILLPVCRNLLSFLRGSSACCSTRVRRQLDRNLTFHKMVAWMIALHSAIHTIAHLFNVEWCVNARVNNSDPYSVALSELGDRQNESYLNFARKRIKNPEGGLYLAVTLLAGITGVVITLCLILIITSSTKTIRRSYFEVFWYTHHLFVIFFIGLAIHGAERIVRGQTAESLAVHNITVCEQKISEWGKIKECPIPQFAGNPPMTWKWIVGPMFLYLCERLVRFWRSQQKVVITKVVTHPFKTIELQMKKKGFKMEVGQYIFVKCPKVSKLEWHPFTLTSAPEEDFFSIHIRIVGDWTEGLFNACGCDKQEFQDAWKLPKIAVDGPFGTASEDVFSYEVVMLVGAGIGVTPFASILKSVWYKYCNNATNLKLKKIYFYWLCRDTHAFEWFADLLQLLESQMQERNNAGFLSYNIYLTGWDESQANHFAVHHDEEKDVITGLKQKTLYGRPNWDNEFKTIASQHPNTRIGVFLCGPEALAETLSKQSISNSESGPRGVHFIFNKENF

[19] = target: NADPH oxidase 4 (Homo sapiens) (UniProt Q9NPH5); assay: NOX4-dependent H2O2 signal modulators, primary screen, NOX inhibitor project, cell-based, HEK293-NOX4, tetracycline-induced, Amplex Red fluorescence (AID 1160); details: 45 min, higher = more signal, called active from +8 up or from −8 down
Sequence of NADPH oxidase 4 (Homo sapiens) (Q9NPH5 whole entry, looked up): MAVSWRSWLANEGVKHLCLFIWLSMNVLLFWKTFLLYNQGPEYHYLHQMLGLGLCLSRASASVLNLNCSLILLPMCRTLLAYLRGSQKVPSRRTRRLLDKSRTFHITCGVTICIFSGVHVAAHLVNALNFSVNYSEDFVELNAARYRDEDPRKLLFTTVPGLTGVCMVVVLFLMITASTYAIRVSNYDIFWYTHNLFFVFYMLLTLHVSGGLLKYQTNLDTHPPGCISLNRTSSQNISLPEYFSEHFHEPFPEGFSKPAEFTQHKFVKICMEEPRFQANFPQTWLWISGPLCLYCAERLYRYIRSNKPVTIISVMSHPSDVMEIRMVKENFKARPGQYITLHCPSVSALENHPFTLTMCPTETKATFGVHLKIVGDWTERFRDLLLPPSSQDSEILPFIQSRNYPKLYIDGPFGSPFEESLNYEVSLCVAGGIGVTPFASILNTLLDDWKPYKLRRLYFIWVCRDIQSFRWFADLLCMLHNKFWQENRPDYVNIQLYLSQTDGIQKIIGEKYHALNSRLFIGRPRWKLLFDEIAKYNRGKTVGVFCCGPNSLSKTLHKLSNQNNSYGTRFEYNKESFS

[20] = target: NADPH oxidase 5 (Homo sapiens) (UniProt Q96PH1); assay: NOX5-dependent H2O2 signal modulators, primary screen, NOX inhibitor project, cell-based, HEK293-NOX5, Amplex Red fluorescence (AID 1161); details: HEK293-NOX5, ionomycin, 45 min, higher = more signal
Sequence of NADPH oxidase 5 (Homo sapiens) (Q96PH1 whole entry, looked up): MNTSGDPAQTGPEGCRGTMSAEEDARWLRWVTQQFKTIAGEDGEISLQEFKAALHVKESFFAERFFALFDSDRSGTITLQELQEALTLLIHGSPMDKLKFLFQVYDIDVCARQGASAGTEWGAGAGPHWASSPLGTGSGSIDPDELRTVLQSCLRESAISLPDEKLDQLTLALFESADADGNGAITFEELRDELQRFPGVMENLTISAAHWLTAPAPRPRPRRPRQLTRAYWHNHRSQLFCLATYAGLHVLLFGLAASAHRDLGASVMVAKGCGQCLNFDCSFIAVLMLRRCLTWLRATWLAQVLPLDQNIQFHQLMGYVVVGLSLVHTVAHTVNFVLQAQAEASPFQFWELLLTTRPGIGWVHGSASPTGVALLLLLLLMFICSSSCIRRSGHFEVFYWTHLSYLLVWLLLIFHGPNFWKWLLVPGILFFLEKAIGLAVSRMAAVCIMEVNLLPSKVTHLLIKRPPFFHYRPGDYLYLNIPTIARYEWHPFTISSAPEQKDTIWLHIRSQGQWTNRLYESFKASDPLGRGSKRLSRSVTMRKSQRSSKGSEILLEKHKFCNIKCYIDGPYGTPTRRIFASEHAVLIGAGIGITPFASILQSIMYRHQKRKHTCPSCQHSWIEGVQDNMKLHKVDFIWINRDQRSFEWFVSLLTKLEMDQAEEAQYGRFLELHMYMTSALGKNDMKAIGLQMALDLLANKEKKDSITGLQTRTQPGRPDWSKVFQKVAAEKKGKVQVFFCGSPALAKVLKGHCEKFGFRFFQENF

Compound	composite z-score [1]	z-score [2]	z-score [3]	z-score [4]	z-score [5]	composite z-score [6]	composite z-score [7]	composite z-score [8]	composite z-score [9]	composite z-score [10]	z-score [11]	composite z-score [12]	z-score [13]	z-score [14]	z-score [15]	z-score [16]	z-score [17]	z-score [18]	z-score [19]	z-score [20]
Cc1ccc(C(C)CC(O)C2C=CC3C(=O)N(C)C(=O)C3N2NC(=O)OC(C)(C)C)o1 (stereo not given)	0.376	0.963 (inactive)	0.399 (inactive)	0.0569 (inactive)	-0.0179 (inactive)	1.22	0.4	0.204	1.05	0.245	-0.502 (inactive)	0.196	-0.205 (inactive)	0.562 (inactive)	-0.168 (inactive)	0.435 (inactive)	-0.497	0.347 (inactive)	-0.202 (inactive)	-0.701
C=CC[C@]1(C(=O)N2CCCCC2)N=C(c2ccc(OCCCO)cc2)O[C@H]1c1ccccc1	0.15	-3.83 (inactive)	0.351 (inactive)	2.73 (inactive)	0.0819 (inactive)	0.224	0.573	0.29	1.11	-0.328	0.573 (inactive)	0.629	18.8 (active)	3.99 (inactive)	1.61 (inactive)	1.11 (inactive)	-0.232	0.186 (inactive)	-0.0137 (inactive)	-1.71
CN1C(=O)C2C=CC(C(O)c3ccc(-c4ccccc4)s3)N(N(c3ccccc3)c3ccccc3)C2C1=O (stereo not given)	0.123	-0.0598 (inactive)	-0.468 (inactive)	-0.14 (inactive)	-0.101 (inactive)	1.14	0.12	0.91	-0.0126	0.409	-0.562 (inactive)	0.2	3.38 (inactive)	2.19 (inactive)	0.977 (inactive)	1.32 (inactive)	-1.12	1.1 (inactive)	0.963 (inactive)	-1.15
CC(C)C[C@H]1NC(=O)[C@@]23C(=O)N[C@@H](Cc4ccccc4)C2[C@H](C)[C@@]2(C)O[C@H]2C3/C=C/C/C=C\CNC(=O)[C@H](Cc2ccccc2)NC1=O (stereo not given in full)	0.234	-0.73 (inactive)	-0.137 (inactive)	-0.416 (inactive)	-0.862 (inactive)	-0.279	-0.0189	0.839	0.716	2.06	-0.0044 (inactive)	0.0999	2.14 (inactive)	-0.0365 (inactive)	1.58 (inactive)	0.207 (inactive)	-0.175	0.845 (inactive)	-0.847 (inactive)	0.971
C#CCNC(=O)[C@H](Cc1ccccc1)NC(=O)CCC(=O)O	-0.0994	0.0187 (inactive)	0.743 (inactive)	0.656 (inactive)	0.301 (inactive)	-0.869	-0.146	0.119	0.544	-0.192	-0.077 (inactive)	-0.36	-0.168 (inactive)	0.748 (inactive)	-0.707 (inactive)	0.0401 (inactive)	-0.665	0.658 (inactive)	-0.198 (inactive)	0.0788
